# Measurements taken from PubChem BioAssay (NCI).
# About 83,000 compounds went through this panel and 20% of them were active in at least one assay; those are over-represented in the sample as a whole.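 Note: values are percent growth. 100 is the growth of untreated cells, values between 100 and 0 indicate rising inhibition; between -100 and 0 indicates cell death.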 A number with no mark means an inactive call. Activity calls are given as the source filed them. Rule for the calls: active = growth percent below 10; inactive = the rest.
# How the values were obtained:
# Assay in all cases: NCI-60 one-dose screen, 48 h (100 = growth as untreated, 0 = no growth, -100 = all killed)
# Details in all cases: 10 µM unless noted
# SR leukemia = system: SR leukemia
# RPMI-8226 leukemia = system: RPMI-8226 leukemia
# OVCAR-8 ovarian = system: OVCAR-8 ovarian
# OVCAR-5 ovarian = system: OVCAR-5 ovarian
# OVCAR-4 ovarian = system: OVCAR-4 ovarian
# SK-OV-3 ovarian = system: SK-OV-3 ovarian
# IGROV1 ovarian = system: IGROV1 ovarian
# OVCAR-3 ovarian = system: OVCAR-3 ovarian
# HS 578T breast = system: HS 578T breast
# NCI/ADR-RES ovarian = system: NCI/ADR-RES ovarian
Compound,growth (SR leukemia),growth (RPMI-8226 leukemia),growth (OVCAR-8 ovarian),growth (OVCAR-5 ovarian),growth (OVCAR-4 ovarian),growth (SK-OV-3 ovarian),growth (IGROV1 ovarian),growth (OVCAR-3 ovarian),growth (HS 578T breast),growth (NCI/ADR-RES ovarian)
CC1(C)CC[C@]2(C(=O)N3CCOCC3)CC[C@]3(C)C(=CC[C@@H]4[C@@]5(C)C/C(=C/c6ccco6)C(=O)C(C)(C)[C@@H]5CC[C@]43C)[C@@H]2C1,44.6%,55.6%,91.3%,96.8%,60.9%,109%,86.7%,86.9%,83.5%,96.6%
O=C1Nc2ccccc2/C1=C/c1ccc(COCC2CO2)n1-c1ccc(O)cc1 (stereo not given),100%,95.7%,101%,107%,101%,114%,104%,111%,104%,106%
Cc1ccc(-n2c(/C=C3\C(=O)Nc4ccccc43)ccc2CO)cc1,46.6%,69.4%,94.3%,104%,90.1%,86.8%,75%,65.4%,87.3%,55.7%
COc1ccc(/C=N/NC2=NC3C(S2)N(C)C(=O)N3C)cc1 (stereo not given),6.64% (active),10.5%,35.6%,50.4%,75.6%,28%,40.9%,-17.1% (active),0.337% (active),30.7%
COc1ccccc1N1CCN(C2=CC(=O)C(C)=C(C)C2=O)CC1,119%,101%,100%,107%,93.2%,109%,112%,110%,103%,98.6%
CCCCCc1ccc(S(=O)(=O)Nc2cccc(-c3csc(NC(=O)CN4CCN(CCO)CC4)n3)c2)cc1,5.04% (active),20.2%,91.4%,101%,79.2%,89.5%,85.5%,93.2%,69.4%,99%
O=C(Nc1ccc(N=Cc2c(O)[nH]c3ccccc23)cc1)Nc1nccs1,10.7%,83.6%,55.7%,60.4%,40.6%,55%,29.5%,15.4%,31.5%,40.8%
NC(N)=Nc1ccc(Oc2cccc(NC(N)=Nc3ccc(Cl)c(C(F)(F)F)c3)c2)cn1,-16.4% (active),27.9%,53.5%,41.8%,52.7%,48.3%,-19.7% (active),3.55% (active),33.2%,95.4%
CC(=O)N1C(=S)NC(=O)C1CC(C)C (stereo not given),101%,99%,103%,100%,99.5%,101%,104%,118%,110%,105%
CC1(C)[C@@H](O)CC[C@]2(C)[C@H]3CC[C@@H]4[C@H]5[C@H](C(=O)/C=C\c6ccncc6)CC[C@]5(O)CC[C@@]4(C)[C@]3(C)CC[C@@H]12,4.32% (active),12.1%,40.3%,47.5%,38.5%,113%,37.3%,34.6%,39.3%,25.5%
CS(=O)(=O)c1ncc(-c2ccccc2)cn1,70.9%,108%,99.3%,103%,98.6%,108%,99.5%,90.7%,111%,103%
O=C1[C@H]2Cc3c([nH]c4ccccc34)[C@@H](c3ccc(Br)cc3)N2C(=O)CN1C1CCN(CC2CCCCC2)CC1,-67.6% (active),-35% (active),-48.5% (active),-84.6% (active),-64% (active),64.7%,-82.2% (active),-90% (active),-56.4% (active),-83.8% (active)
Cc1ccc(NC(=O)c2ccc(CN3CCOCC3)c(C(F)(F)F)c2)cc1Oc1ccc(-c2[nH]nc3ncnc(N)c23)cc1,55.5%,44.6%,70.9%,72%,72.7%,71.6%,74.2%,93.2%,62.8%,87.9%
